Laboratory results as given in PubChem BioAssay (NCATS).
Records with an inconclusive call do not appear. The source made the active and inactive calls. The call rests on the fitted dose curve; in most records, active means well fitted cell-killing curve with a large enough effect; inconclusive means small, poorly fitted or top-dose-only effect, or effect the other way; inactive means flat fitted curve, though single readings scatter.

Legend:
Experiment in all cases: Primary qHTS to identify gynecologic anti-cancer compounds using libraries of approved drugs and bioactive compounds (AID 1345084); further: nearly all actives have a fitted effect of over 55% in size
C33A = conditions: Gynecologic cancer cell panel viability, ATPlite luminescence, 48 h; series mostly up to 57.5 µM
Method in brief: (§1)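 48 h compound exposure at 37 C, 5% CO2; five-point qHTS. ATPlite luminescence readout of cell ATP.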

CAOV3 = conditions: Gynecologic cancer cell panel viability, ATPlite luminescence, 48 h; series mostly up to 57.5 µM
Method in brief: as §1

CASKI = conditions: Gynecologic cancer cell panel viability, ATPlite luminescence, 48 h; series mostly up to 57.5 µM
Method in brief: as §1

Es-2 = conditions: Gynecologic cancer cell panel viability, ATPlite luminescence, 48 h; series mostly up to 57.5 µM
Method in brief: as §1

HeLa = conditions: Gynecologic cancer cell panel viability, ATPlite luminescence, 48 h; series mostly up to 57.5 µM
Method in brief: as §1

Hek293T = conditions: Gynecologic cancer cell panel viability, ATPlite luminescence, 48 h, control line for the selectivity index; series mostly up to 57.5 µM
Method in brief: as §1

JEG-3 = conditions: Gynecologic cancer cell panel viability, ATPlite luminescence, 48 h; series mostly up to 57.5 µM
Method in brief: as §1

OV90 = conditions: Gynecologic cancer cell panel viability, ATPlite luminescence, 48 h; series mostly up to 57.5 µM
Method in brief: as §1

PA-1 = conditions: Gynecologic cancer cell panel viability, ATPlite luminescence, 48 h; series mostly up to 57.5 µM
Method in brief: as §1

Tov-21-G = conditions: Gynecologic cancer cell panel viability, ATPlite luminescence, 48 h; series mostly up to 57.5 µM
Method in brief: as §1

Tov112D = conditions: Gynecologic cancer cell panel viability, ATPlite luminescence, 48 h; series mostly up to 57.5 µM
Method in brief: as §1
On the % scale 0 is the no-effect control and ±100 the full control effect.

Cc1cnc(-c2ccccc2C(C)C)nc1NCc1ccc(-n2ccnn2)cc1
inactive: Potency (C33A) | Potency (CAOV3) | Potency (CASKI) | Potency (Es-2) | Potency (HeLa) | Potency (Hek293T) | Potency (JEG-3) | Potency (OV90) | Potency (PA-1) | Potency (Tov-21-G) | Potency (Tov112D)

Fc1ccc(-c2cncc(CN3CCN(c4cccc5c4OCCO5)CC3)c2)cc1
inactive: Potency (C33A) | Potency (CAOV3) | Potency (CASKI) | Potency (Es-2) | Potency (HeLa) | Potency (Hek293T) | Potency (JEG-3) | Potency (OV90) | Potency (PA-1) | Potency (Tov-21-G) | Potency (Tov112D)

COc1ccc2c(c1O[C@H]1CCNC1)CCC2
inactive: Potency (C33A) | Potency (CAOV3) | Potency (CASKI) | Potency (Es-2) | Potency (HeLa) | Potency (Hek293T) | Potency (JEG-3) | Potency (OV90) | Potency (PA-1) | Potency (Tov-21-G) | Potency (Tov112D)

CC1OC(=O)C[C@@H]2C(C(=O)O)=CO[C@@H](O[C@H]3O[C@H](CO)[C@@H](O)[C@H](O)[C@H]3O)[C@H]12 (some centres undefined)
inactive: Potency (C33A) | Potency (CAOV3) | Potency (CASKI) | Potency (Es-2) | Potency (HeLa) | Potency (Hek293T) | Potency (JEG-3) | Potency (OV90) | Potency (PA-1) | Potency (Tov-21-G) | Potency (Tov112D)

Nc1nc2c(cnn2CCCc2ccc(O)cc2)c2nc(-c3ccco3)nn12
inactive: Potency (C33A) | Potency (CAOV3) | Potency (CASKI) | Potency (Es-2) | Potency (HeLa) | Potency (Hek293T) | Potency (JEG-3) | Potency (OV90) | Potency (PA-1) | Potency (Tov-21-G) | Potency (Tov112D)

CC/C=C\CC1C(=O)C=CC1(CCCCC1CCC(=O)O1)OC(C)=O (centres undefined)
inactive: Potency (C33A) | Potency (CAOV3) | Potency (CASKI) | Potency (Es-2) | Potency (HeLa) | Potency (Hek293T) | Potency (JEG-3) | Potency (OV90) | Potency (PA-1) | Potency (Tov-21-G) | Potency (Tov112D)

OC1(CN2CCC(COc3noc4cccc(O[C@@H]5CCOC5)c34)CC2)CCOCC1
inactive: Potency (C33A) | Potency (CAOV3) | Potency (CASKI) | Potency (Es-2) | Potency (HeLa) | Potency (Hek293T) | Potency (JEG-3) | Potency (OV90) | Potency (PA-1) | Potency (Tov-21-G) | Potency (Tov112D)

COCCN(C(=O)c1cc(OC)c(OC)c(OC)c1)c1nc(-c2ccccc2)cs1
inactive: Potency (C33A) | Potency (CAOV3) | Potency (CASKI) | Potency (Es-2) | Potency (HeLa) | Potency (Hek293T) | Potency (JEG-3) | Potency (OV90) | Potency (PA-1) | Potency (Tov-21-G) | Potency (Tov112D)

CC1(C)CC[C@]2(C(=O)O)CC[C@]3(C)C(=CCC4[C@@]5(C)C[C@@H](O)[C@H](O)[C@@](C)(CO)C5CC[C@]43C)[C@@H]2[C@@H]1O (some centres undefined)
inactive: Potency (C33A) | Potency (CAOV3) | Potency (CASKI) | Potency (Es-2) | Potency (HeLa) | Potency (Hek293T) | Potency (JEG-3) | Potency (OV90) | Potency (PA-1) | Potency (Tov-21-G) | Potency (Tov112D)

O=C(Nc1ccccc1)c1ccc(Nc2nnc(-c3ccc(O)cc3)c3ccccc23)cc1
inactive: Potency (C33A) | Potency (CAOV3) | Potency (CASKI) | Potency (Es-2) | Potency (HeLa) | Potency (Hek293T) | Potency (JEG-3) | Potency (OV90) | Potency (PA-1) | Potency (Tov-21-G) | Potency (Tov112D)

O=C(NS(=O)(=O)c1ccc(Br)s1)c1ccc(Cl)cc1Cl
inactive: Potency (C33A) | Potency (CAOV3) | Potency (CASKI) | Potency (Es-2) | Potency (HeLa) | Potency (Hek293T) | Potency (JEG-3) | Potency (OV90) | Potency (PA-1) | Potency (Tov-21-G) | Potency (Tov112D)

C/C=C/C=C/C=C/C(=O)O[C@@H]1C=C(CO)C(O)(C(=O)OC)[C@@]2(C)CCCC(C)(C)C12 (some centres undefined)
inactive: Potency (C33A) | Potency (CAOV3) | Potency (CASKI) | Potency (Es-2) | Potency (HeLa) | Potency (Hek293T) | Potency (JEG-3) | Potency (OV90) | Potency (PA-1) | Potency (Tov-21-G) | Potency (Tov112D)

O=S(=O)(Cc1ccccc1)Nc1ccc(-c2ccc3c(cnn3-c3ccc(F)cc3)c2)c(C(F)(F)F)c1
inactive: Potency (C33A) | Potency (CAOV3) | Potency (CASKI) | Potency (Es-2) | Potency (HeLa) | Potency (Hek293T) | Potency (JEG-3) | Potency (OV90) | Potency (PA-1) | Potency (Tov-21-G) | Potency (Tov112D)

C/C(=C/C=C\C=C\Cc1cnco1)[C@@H](O)C(C)(C)C(N)=O
inactive: Potency (C33A) | Potency (CAOV3) | Potency (CASKI) | Potency (Es-2) | Potency (HeLa) | Potency (Hek293T) | Potency (JEG-3) | Potency (OV90) | Potency (PA-1) | Potency (Tov-21-G) | Potency (Tov112D)

CCC(C)C(=O)O[C@H]1[C@H](O)[C@@]2(COC(C)=O)C(CC1(C)C)C1=CCC3[C@@]4(C)CC[C@H](O[C@@H]5O[C@H](C(=O)O)[C@@H](O)[C@H](O)[C@H]5O)[C@@](C)(CO)C4CC[C@@]3(C)[C@]1(C)C[C@@H]2O (some centres undefined)
inactive: activity change, negative = cytotoxicity (C33A) -3% [at 11.6 µM] | activity change, negative = cytotoxicity (CAOV3) -4.8% [at 11.6 µM] | activity change, negative = cytotoxicity (CASKI) 10.3% [at 11.6 µM] | activity change, negative = cytotoxicity (Es-2) 5.26% [at 11.6 µM] | activity change, negative = cytotoxicity (HeLa) 8.08% [at 11.6 µM] | activity change, negative = cytotoxicity (Hek293T) 5.16% [at 11.6 µM] | activity change, negative = cytotoxicity (JEG-3) 9.72% [at 11.6 µM] | activity change, negative = cytotoxicity (OV90) 0.006% [at 11.6 µM] | activity change, negative = cytotoxicity (PA-1) 5.51% [at 11.6 µM] | activity change, negative = cytotoxicity (Tov-21-G) 17.2% [at 11.6 µM] | activity change, negative = cytotoxicity (Tov112D) 6.69% [at 11.6 µM]

Cn1nc(C(C)(C)C)cc1C(=O)N[C@@H](Cc1cccc(Cl)c1)C(=O)NCC#N
inactive: Potency (C33A) | Potency (CAOV3) | Potency (CASKI) | Potency (Es-2) | Potency (HeLa) | Potency (Hek293T) | Potency (JEG-3) | Potency (OV90) | Potency (PA-1) | Potency (Tov-21-G) | Potency (Tov112D)

O=C(Nc1cccnn1)N1CCN(c2nccc(-c3ccc(F)c(F)c3)n2)CC1
inactive: Potency (C33A) | Potency (CAOV3) | Potency (CASKI) | Potency (Es-2) | Potency (HeLa) | Potency (Hek293T) | Potency (JEG-3) | Potency (OV90) | Potency (PA-1) | Potency (Tov-21-G) | Potency (Tov112D)

COc1cc(C#N)ccc1S(=O)(=O)Nc1ccc2c(c1)cc(C)c(=O)n2C
inactive: Potency (C33A) | Potency (CAOV3) | Potency (CASKI) | Potency (Es-2) | Potency (HeLa) | Potency (Hek293T) | Potency (JEG-3) | Potency (OV90) | Potency (PA-1) | Potency (Tov-21-G) | Potency (Tov112D)

CCOc1cccc(NC(=O)c2ccc(N3CCCC3)c(C(F)(F)F)c2)c1
inactive: Potency (C33A) | Potency (CAOV3) | Potency (CASKI) | Potency (Es-2) | Potency (HeLa) | Potency (Hek293T) | Potency (JEG-3) | Potency (OV90) | Potency (PA-1) | Potency (Tov-21-G) | Potency (Tov112D)
